Assay outcomes (PubChem BioAssay)
Tgondii IFNg – blocks Toxoplasma gondii growth in the presence of IFN-gamma; activity change, negative = inhibition, % (test concentration not listed); AID 1259416; Toxoplasma gondii growth in IFN-gamma-treated host cells; hits give low values; 3.8% of 69,000 active; in the data active means activity change below about -70%, passing the limit was not always enough;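 further: host cells are HeLa cells infected with Toxoplasma gondii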
Each line names hits and unclear results; the compound was inactive in the other large screens; ! = not confirmed by another sample. Only a selection was taken, and hits are over-represented in it overall.

CN(C)[C@@H]1CCN(S(C)(=O)=O)[C@H]1Cc1cccnc1	none
Cc1ccc(C2(O)CCN(c3ncccn3)C2)cc1 (centres undefined)	none
COc1ccc(CNC(=O)c2ccc(-c3nc(CN4CCc5ccccc54)c(C)o3)cc2)cc1OC	none
O=c1ccc2cc(S(=O)(=O)N3CCN(c4ccc(F)cc4)CC3)ccc2[nH]1	none
O=C(NCc1cc(F)cc(F)c1)c1c(O)c2cccnc2n(-c2ccccc2)c1=O	Tgondii IFNg -91
COCC1CN(C(=O)c2cnc(C)cn2)Cc2ccnn2C1 (centres undefined)	none
Cc1ccc(S(=O)(=O)Nc2ccc3c(c2)CCC(=O)N3CC(C)C)c(C)c1	Tgondii IFNg -85.9
O=C(CSc1nccc(=O)[nH]1)Nc1nnc(SCc2ccccc2)s1	none
Cc1ccc(C)c(S(=O)(=O)Nc2ccc3c(c2)CCC(=O)N3CC(C)C)c1	none
COCc1cnc2n1CCN(c1cc(OC)ncn1)C2C (centres undefined)	none
C=CC(=O)Nc1cccc(Nc2nc(Nc3ccc(NC4CN(CCF)C4)cc3OC)ncc2C(F)(F)F)c1	none
COc1ccccc1CNC(=O)c1c(O)c2cccnc2n(-c2cccc(F)c2)c1=O	none
CCO[C@@H]1CC[C@@H]2[C@H]1OCCN2C(=O)CC1C=CCC1 (some centres undefined)	none
COc1ccc(-c2cc(C3CNC3)nc(C)n2)cc1	Tgondii IFNg -77
O=C1CC2(CCN(C(=O)CCSCc3ccc(F)cc3)CC2)CN1	none
COC(=O)CCn1cc(CN2[C@@H]3CC[C@H]2CN(C)C(=O)C3)cn1	none
Cc1cc2oc(C(=O)NC(c3ccccc3)c3ccnn3C)cc(=O)c2cc1C (centres undefined)	none
CSCc1ccc(C(=O)N(C)CCc2nc3ccc(F)cc3[nH]2)o1	none
CCCc1nc(C)cc(N2CCN(c3ncccc3C(N)=O)CC2)n1	none
COc1ccc2c(c1)C(C)=CC(C)(C)N2S(=O)(=O)c1ccc(Cl)cc1	Tgondii IFNg -93.1
Cc1ccc(Sc2ccc(C(=O)c3ccccc3)cc2)cc1	Tgondii IFNg -77.7
COCCN1C[C@@H]2CCN(C(=O)c3cn(C)c4ccccc34)CC[C@H]2S1(=O)=O	none
CCN1C(=O)CCc2cc(NS(=O)(=O)c3ccc(C(F)(F)F)cc3)ccc21	Tgondii IFNg -102.9
Oc1cc(-c2csc3ccccc23)cc2c1OCCN(CCn1cncn1)C2	none
Fc1ccc(C2CCCN2Cc2cnc(N3CCOCC3)s2)cc1 (centres undefined)	none
Cc1c(NCc2cccnc2)cccc1C(=O)NCc1ccccc1Cl	none
COc1ccc(NC(=O)N2CCC3(CC2)NC(=O)c2cc(Cl)ccc2N3C)cc1OC	none
O=C(NCc1ccc(N2CCOCC2)cc1)c1csc(-c2ccc(N3CCCC3)nc2)n1	none
COc1ccc(C)cc1NC(=O)Nc1ccc(-c2nc(-c3cc(C)ccc3C)co2)cc1	Tgondii IFNg -72.0
O=C(NCCCN1CCOCC1)c1csc(-c2ccc(N3CCCC3)nc2)n1	none
O=C(O)CCCN1CCC(O[C@@H](c2ccc(Cl)cc2)c2ccccn2)CC1	none
CNc1nc(C2CCN(C(=O)c3c(C(C)C)noc3C)CC2)nc2c1CN(C(C)=O)CC2	none
COc1nccc(-c2c(-c3ccc(F)cc3)ncn2C2CCC(O)CC2)n1 (centres undefined)	Tgondii IFNg -79.2
Cc1cc(C)c(NC(=O)c2nnn(Cc3nc(-c4ccccc4)oc3C)c2C)c(C)c1	Tgondii IFNg -77.2
CC(=O)c1c[nH]c2ccc(C)cc2c1=O	none
Cc1cc(Cc2cccc(F)c2)cc(C2CCN(C(=O)c3n[nH]c4c3CCCCC4)CC2)n1	Tgondii IFNg -110.6
CN(C)CCN1C(=O)CCC12CCCN(C(=O)c1ccc[nH]1)CC2 (centres undefined)	none
CN(C)C(=O)N1CCC2(CC1)NCCn1c(-c3ccnn3C)cnc12	none
CC1=Nc2ccc(-c3ccccc3)cc2C1(C)C	Tgondii IFNg -98.9
CC(C)C(=O)N1CCC2(CC2C(=O)N(C)Cc2ccccn2)C1 (centres undefined)	none
Cc1ccnc(Nc2nc(C)c(C(=O)N3CCC(C(N)=O)(N4CCCCC4)CC3)s2)c1	none
COc1ccc(C(=O)NCCc2sc(-c3cccc(C)c3)nc2C)cc1	none
COc1ccc(CNC(=O)Cn2ncc3c(N4CCOCC4)ncnc32)cc1	none
CCOCCN1CCCC(CCc2ccc(F)c(F)c2)C1 (centres undefined)	none
O=C(CN1CCC(n2nnc3cc(C(F)(F)F)ccc32)CC1)N1CCc2ccccc21	Tgondii IFNg -81
COc1ccc(F)cc1S(=O)(=O)NCCc1csc(-c2cccc(F)c2)n1	none
COCC(=O)N1CCC2C1CCC(=O)N2CCN1CCCC1 (centres undefined)	none
O=C(NCCc1ccc(F)cc1)N1CCC2(CCCNC2)C1 (centres undefined)	none
O=C(NCc1ccccc1)c1c(O)c2cccnc2n(-c2ccccc2)c1=O	none
O=C(CN1CCC(c2nc(-c3ccncc3)n[nH]2)CC1)Nc1ccccc1N1CCOCC1	none
COc1cc(NC(=O)N2CCc3nc(-c4ccc(C)cc4)sc3C2)cc(OC)c1	none
Cc1cnc(N2CC[C@@H]3CN(c4ccc(C)nn4)CCO[C@H]3C2)nc1	none
CC(=O)N[C@H]1C[C@@H](c2cc(=O)n3c4c(cccc24)CCC3)O[C@@H](C(C)C)C1	none
COc1cc2c(cc1OC)-c1nnc(C)n1C(C)(C)C2	none
COc1ccc(Br)cc1-c1nc(CSc2nc3c(=O)[nH]cnc3n2C)c(C)o1	none
CC(C)c1cc(C(=O)Nc2ccc(OCC(=O)N3CCCCC3)cc2)nc2ncnn12	none
Cc1ccc(S(=O)(=O)Nc2ccc3c(c2)CCC(=O)N3CC(C)C)cc1	none
O=C(O)CSCC(=O)Nc1ccc(-c2csnn2)cc1	none
CC(=O)C(C)(C)OC(=O)N1CCSCC1	none
CCN1C(=O)N(C2Cc3ccccc3C2)C(=O)C12CCN(Cc1cc3c(cc1Cl)OCO3)CC2	none
O=C(NCc1ccccc1)c1cc(-c2cnc(N3CCCC3)nc2)cn1CC1CC1	none
O=C1CSC(=O)N1C/C=C/CN1C(=O)CSC1=O	none
COc1ccccc1C(=O)Nc1cccc(NC(=O)c2c(Cl)cnn2C)c1	Tgondii IFNg -85.2
COCCC(=O)Nc1ccc(-c2nc(Cn3cccn3)c(C)o2)cc1	none
Cc1nc2c(c(NC3CC3)n1)CCN(Cc1cnn(C)c1)CC2	none
COc1ccc(S(=O)(=O)NCCc2csc(-c3ccc(Cl)cc3)n2)cc1	none
CSc1ccc2c(c1)C(N1CCN(C)CC1)Cc1ccccc1S2 (centres undefined)	Tgondii IFNg -76.9
CCN1c2cc(C)ccc2-n2cccc2C12CCN(C(=O)Nc1cc(C)ccc1C)CC2	none
Cc1cccc(-c2nc(Cc3noc(-c4ccncc4)n3)c(C)o2)c1	none
COc1ccc2c(c1)OCC(c1cncn1Cc1ccccc1CN(C)C)=C2	none
COc1cccc(-n2c(=O)c(C(=O)Nc3ccccc3Cl)c(O)c3cccnc32)c1	none
CNC(=O)c1ccc(CNC(=O)c2[nH]c3ccc(C)cc3c2C)o1	Tgondii IFNg -107.7
CN(Cc1nc2c(s1)CCCC2)C(=O)CC1C(=O)N(C)C(=O)N1C (centres undefined)	none
COc1ccc(-c2nc3c(s2)CN(S(=O)(=O)c2ccc(F)cc2)CC3)cc1OC	none
O=C(NCC(c1cccnc1)c1c[nH]c2ccccc12)Nc1cccc(Br)c1 (centres undefined)	none
Cc1cc(C)nc(Nc2cc(C3CN(c4ncccn4)C3)nc(C)n2)n1	none
